Reference: ChEMBL document CHEMBL4513216, “Probing the Open Global Health Chemical Diversity Library for Multistage-Active Starting Points for Next-Generation Antimalarials” (ACS Infect Dis, 2020)
Hit rate of the full screen: of about 65,000 compounds, about 2,100 (3.2%) showed an effect of 50% or more. The median lay at about -52%. The list comes from a sample in which strong results are over-represented; it also holds similar structures and randomly drawn compounds.

What follows are compounds tested on Plasmodium falciparum (assay: Screen against P. falciparum Asexual Blood Stage (ABS), at 5uM). Details: tested at 5 uM.
Assay type: functional, Dd2

| SMILES | INHIBITION [%] |
| --- | --- |
| CCC(=O)N1CCC2(CC1)COCCN2Cc1ccc(F)cc1 | -31.7 |
| Cc1[nH]/c(=N\C(=O)c2csc(NC3CCCC3)n2)sc1C | 50 |
| Cc1cc2ccccc2n1CCC(=O)N1CCCC(O)(CN(C)C)CC1 (stereo not given) | 55.2 |
| Cc1cccc(CN2CCC3(CCCN(Cc4cnn(C)c4)C3)C2)n1 (stereo not given) | -21.5 |
| CC(=O)N(C)Cc1ccccc1NC(=O)N(C)CCc1cccs1 | -28.3 |
| CN(C)C(CNCc1nc(-c2ccsc2)no1)c1cccc(F)c1 (stereo not given) | -31.3 |
| CC(C)c1cncnc1-c1cc(F)cc2c1OC(CN)C2 (stereo not given) | 29.4 |
| CN(C)CCOCC1CN(CCN(C)C)Cc2ccnn2C1 (stereo not given) | -8.37 |
| CCCN(C(=O)c1ccccn1)c1nc2c(s1)CCc1c-2cnn1C | 38.1 |
| O=C(CCN1CCOC(C(F)(F)F)C1)NCc1cccc(Cl)c1 (stereo not given) | -53.515 |
| COCC1Cn2nnc(-c3cnn(C)c3)c2CN1Cc1cccs1 (stereo not given) | 59.2 |
| Cc1cc(CN(C)C(=O)C(c2ccccc2F)N(C)C)ccn1 (stereo not given) | -25.2 |
| COC(=O)c1cc(C(=O)N2CCCC(C)C2)n(-c2ccccc2)n1 (stereo not given) | 50.2 |
| CC(NCCn1cccn1)c1cc(F)ccc1F (stereo not given) | 0.681 |
| c1cncc(-c2nccc(CN3CCCC3)n2)c1 | -151 |
| Cc1cc(C)c(CNC(=O)CCC2CCCO2)c(=O)[nH]1 (stereo not given) | 53.2 |
| CCCC(NC(=O)c1ccc(OC)cc1C)c1nnn[nH]1 (stereo not given) | -54.4 |
| Cc1cc(C)n(C2CN(CC(O)c3ccc4c(c3)OCO4)C2)n1 (stereo not given) | 43.5 |
| CN1CCCCc2c1nc1c(c2N)CCC1 | 65.8 |
| COCc1nc(N(C)CCSc2ccccc2)c2cnn(C)c2n1 | -14.2 |
| Cc1nccn1CCC1CCCCN1Cc1cnc(N(C)C)nc1 (stereo not given) | 4.12 |
| O=C(c1ccccc1)N1C[C@@H]2CCCO[C@@H]2[C@H](N2CCCC2)C1 | -41.1 |
| COc1cc(N2C[C@H]3CCC[C@@H](CN4CCCC4)[C@H]3C2)ncn1 | -13.2 |
| C=C(C)CNC1CCCN(Cc2noc(C3CC3)n2)C1 (stereo not given) | 32.4 |
| COc1ccc2c(c1)C(=O)NC1(CC2)CCN(Cc2cccnc2)C1 (stereo not given) | -50.6 |
| COc1ccccc1C(C)N(C)Cc1nc2c(cnn2C)c(=O)[nH]1 (stereo not given) | -62.4 |
| COc1ncc(CN2C[C@@H]3CC[C@@](O)(c4ccc(C)cn4)[C@@H]3C2)cn1 | -72.4 |
| Fc1ccccc1CC1CCN(Cc2cscn2)CC1 | 45 |

| SMILES | INHIBITION [%] |
| --- | --- |
| COCC(=O)N1CCC2(CC1)COc1ccccc1S(=O)(=O)N(C)C2 | -129 |
| COCC1COCCC12CCN(S(=O)(=O)c1ccc(C)cc1)CC2 (stereo not given) | -71.5 |
| CNc1nc(C(=O)N2CCN(c3ccc(Cl)c(Cl)c3)CC2)cs1 | -3.09 |
| Cn1cc(N2CC3(CCN(C(=O)c4cccn4C)CC3)OCC2=O)cn1 | -94.7 |
| CN1CCC(NCC2(O)CCCN(Cc3ccccc3F)C2=O)CC1 (stereo not given) | 7.93 |
| C[C@]1(O)CN(CCO)CC[C@@H]1Oc1cccc(F)c1 | 65.2 |
| NC(=O)NCCC(=O)NCc1cccnc1N1CCc2ccccc2C1 | -73 |
| O=C(c1cnc2[nH]c(=O)[nH]c(=O)c2c1)N1CCCC1C1CCCCC1 (stereo not given) | 0.342 |
| Cc1ccccc1N1CCN(c2nc(N(C)C)nc3c2CCNC3)CC1 | 39.1 |
| O[C@H]1CCCC[C@@H]1N1CCN(CCCc2ccc3c(c2)OCO3)CC1 | 28.7 |
| CCCN1C[C@@H]2CC[C@H]1CN(Cc1cccc(-n3cccn3)c1)C2 | 46.5 |
| Cc1cc(C)c2cc(CNCc3ccccc3)c3nn(C)c(=O)n3c2c1 | 65.4 |
| COc1ccc(C(C)NCc2c[nH]nc2C)cc1OC (stereo not given) | -59.7 |
| O=S(=O)(C1CC1)N1CCC2(COCc3cnc(NCC4CC4)nc32)C1 (stereo not given) | -35.7 |
| Cc1nccc(NCc2cncc3c2CCN(S(C)(=O)=O)C3)n1 | -102 |
| Cc1nn(C)c2cn(C(C)C(=O)NCc3ccccn3)nc12 (stereo not given) | -17.6 |
| CCC[C@@H]1CN(C(=O)c2cc(-c3cccs3)n(C)n2)C[C@H]1N(C)C | -63 |
| CN1CC[C@H]2[C@H](C[C@@H](Cn3cncn3)N2c2nccs2)C1 | -37.1 |
| c1ccc2c(c1)ccn2CCCNC1CCOC2(CCOCC2)C1 (stereo not given) | 61.8 |
| Cc1ccc(=O)n(CC2(O)CCN(Cc3c(F)cccc3F)CC2)n1 | -42.4 |
| c1cnn(CCNCCCOc2ccc3c(c2)OCO3)c1 | 23.5 |
| O=C([C@H]1CCCO1)N1CCCC2(COCCN(c3ccccc3)C2)C1 (stereo not given in full) | 25.2 |
| O=C(c1ncoc1C1CC1)N1CCN(CCOc2ccccc2)CC1 | -35.9 |
| CNc1cc2c(nn1)CCN(C(=O)c1cc(C)n(C3CC3)c1C)C2 | -66.6 |
| COCc1nc(C(=O)N2CCCC(n3ccnc3)C2)cs1 (stereo not given) | -141 |
| CCN1CCN(S(=O)(=O)c2cc(C)c(Cl)cc2C)CC1 | 19.7 |
| CCCc1ncc(CN(CCOC)Cc2cccs2)cn1 | -70.2 |
